A selection: hits, their analogues and other compounds. The true share with any hit is near 4.2%.
TIM10 inh: TIM10 yeast growth inhibition | S. cerevisiae TIM10 strain growth, BacTiter-Glo luminescence, 24 h | inhibition, % at 10 µM | actives 1.4% (n = 330,000) | AID 463195;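 active = inhibition of 40% or more at the single tested concentration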;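 also: wild-type TIM10 isogenic control strain grown at permissive 25 °C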
NALP1 yeast inh: inhibitors of NALP1 inflammasome in yeast; S. cerevisiae NALP1/ASC/caspase-1 growth, X-gal OD620, 72 h; inhibition, % at 10 µM; actives 0.61% (n = 280,000); in the data active = inhibition mostly above about 24%, no sharp cut-off; inactive = mostly below about 32%
NLRP3 yeast inh: NALP3 inhibition in yeast. Yeast reconstituted NLRP3/ASC/caspase-1, beta-gal luminescence, 24 h. inhibition, % at 10 µM. actives 0.39% (n = 330,000). AID 2825;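 active = inhibition of 50% or more; inactive = inhibition below 50%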;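 also: plate controls were induced DMSO wells for no effect and uninduced yeast grown without galactose for full effect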
tim23-1 inh: growth inhibitors of tim23-1 mutant yeast. S. cerevisiae tim23-1 growth, BacTiter-Glo luminescence, 24 h. inhibition, % at 20 µM. actives 1.3% (n = 330,000);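 active = growth inhibition of the mutant yeast at or above 50%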;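 also: temperature-sensitive mutant grown at 25 °C; plate controls were DMSO-treated mutant yeast for no effect and medium wells lacking yeast for full effect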
tim10-1 inh: tim10-1 yeast growth inhibition; AID 463190; S. cerevisiae tim10-1 ts strain growth, BacTiter-Glo, 24 h; inhibition, % at 20 µM; actives 2.2% (n = 330,000);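 active = inhibition of at least 40%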;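 also: mutant grown at 25 °C; 0% = DMSO wells with yeast and 100% = wells holding no yeast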
V-ATPase pH: yeast V-ATPase proton transport regulation by pHLuorin | S. cerevisiae, pHLuorin cytosolic pH fluorescence | response, % at 10 µM | actives 0.37% (n = 350,000) | AID 504577; in the data active = response mostly above about 7.3%, no sharp cut-off; inactive = mostly below about 5.4%; also: actives read high
NALP3 yeast conf: NALP3 inhibition confirmation in yeast; shares compounds with NLRP3 yeast inh; yeast expressing human NALP3, luminescence; inhibition, % at 10 µM; actives 81% (n = 1,300); AID 435006; in the data active = inhibition above about 48%
Casp1 ASC ctr: active in yeast caspase-1-ASC counter-screen for NALP3 inhibitors | shares compounds with NLRP3 yeast inh | yeast expressing Caspase-1-ASC, luminescence counter screen | inhibition, % at 10 µM | actives 66% (n = 1,000) | AID 488784
NALP3 yeast rt: retest-confirmed inhibitor of NALP3 in yeast. yeast expressing human NALP3, luminescence read-out. AID 488794. actives 53% (n = 1,000). inhibition, % at 10 µM. shares compounds with NLRP3 yeast inh
The depositor's hits bear a star; x = no result given. Rule as the data show it, unless noted: active = inhibition above about 50%; inactive = the rest.

SMILES	TIM10 inh	NALP1 yeast inh	NLRP3 yeast inh	tim23-1 inh	tim10-1 inh	V-ATPase pH	NALP3 yeast conf	Casp1 ASC ctr	NALP3 yeast rt
COc1cccc(NS(=O)(=O)c2ccc(Br)s2)c1	-13	9	53*	9	22	-3	63*	47	30
N#Cc1nc(COc2ccc(Br)cc2)oc1N1CCCC1	-14	12	54*	32	22	-6	62*	50*	41
C/C(=N\NC(=O)c1nnn(-c2nonc2N)c1-c1cccs1)c1ccc(O)cc1	-14	13	3	0	9	6	x	x	x
COc1ccc(C(=O)NNC(=S)NC(=O)c2ccc(F)cc2)cc1Br	32	x	62*	30	4	-4	71*	60*	60*
CN(C)CCCN(C(=O)c1ccc(C(=O)c2ccccc2)cc1)c1nc2cc3c(cc2s1)OCO3	40	24	11	22	27	-1	x	x	x
C/C(=N\Nc1ncc(Br)cn1)c1cccc([N+](=O)[O-])c1	-2	5	51*	29	13	-2	61*	64*	49
NCCc1nnc(SCC(=O)Nc2cccc(Cl)c2)o1	-2	17	52*	6	1	1	75*	57*	68*
CC1(C)CC(c2nc(-c3ccc([N+](=O)[O-])cc3)cs2)CCO1 (stereo unspecified)	28	-3	-107	8	32	0	-16	x	x
CCCCCn1c(=O)[nH]c2cc(C(=O)NCCN3CCC(C)CC3)ccc2c1=O	4	8	22	-5	7	-1	x	x	x
S=C(Nc1cccc(Cl)c1)NC1CCCCC1	14	8	28	16	26	2	x	x	x
O=C(CSc1nnc(-c2ccccc2F)o1)N1CCCC1	5	1	30	6	-15	2	x	x	x
C=C(CC[C@@H](O)C(C)(C)O)[C@H]1CC[C@]2(C)[C@@H]1CCC1[C@@]3(C)CCC(=O)C(C)(C)C3CC[C@]12C (stereo partly specified)	-9	x	54*	17	3	-1	46	52*	37
NCCC(=O)NCCc1cnc[nH]1	2	x	66*	-7	-8	23*	76*	63*	72*
CC(C)(C)c1ccc(C(=O)NC(=S)N2CCCC2)cc1	8	10	63*	31	10	-3	49*	80*	71*
O=C1CCCN1CCc1cccc2ccccc12	x	x	x	x	x	0	x	x	x
CCCCN(CC)CCNC(=O)c1cn(C)c(=O)c2c1c1ccccc1n2C	1	12	10	0	0	-1	x	x	x
NCCC(=O)N1c2ccccc2Sc2ccccc21	-8	36*	68*	-5	-12	-3	78*	62*	77*
CC1CCCCN1S(=O)(=O)c1cnc(Cl)c(Br)c1 (stereo unspecified)	-56	58	55*	4	-18	0	54*	x	x
COc1ccc(C2=NN3C(=O)c4c(ccc(OC)c4OC)C3C2)cc1 (stereo unspecified)	37	49	23	41	13	0	x	x	x
Cc1nc(SCc2ccc(OCCC(C)C)cc2)n[nH]1	32	29	76*	37	29	2	84*	93*	89*
COC(=O)c1sc2nc3c(cc2c1N)CCCC3	12	-9	51*	34	3	1	66*	64*	58*
Cc1cccc(C)c1NC(=O)C(C)N (stereo unspecified)	-3	x	55*	5	3	x	59*	40	43
O=S(=O)(c1ccsc1)N1CC=C(c2ccccc2)CC1	4	9	58*	12	12	1	61*	48	29
C[C@@H]1CC=C[C@@H]2[C@H]1C(=O)N(Cc1ccccc1)[C@H]2c1cccc(C#Cc2ccccc2)c1	7	x	x	42	29	1	x	x	x
COCCNC(=O)C(c1ccc(OC)cc1)N(C(=O)Cn1nnc2ccccc21)c1cccnc1 (stereo unspecified)	-12	10	10	2	-5	0	x	x	x
SMILES	TIM10 inh	NALP1 yeast inh	NLRP3 yeast inh	tim23-1 inh	tim10-1 inh	V-ATPase pH	NALP3 yeast conf	Casp1 ASC ctr	NALP3 yeast rt
CN1CCN(c2oc(COc3ccc(-c4ccccc4)cc3)nc2C#N)CC1	13	33	60*	22	-1	3	50*	76*	65*
COc1cc(NC(=O)CN2C(=O)CN(C)C2=O)c(C)cc1[N+](=O)[O-]	7	17	81*	-19	12	-3	34	x	x
Cc1ccccc1CNC(=O)Cc1ccccc1[N+](=O)[O-]	-2	22	12	16	10	-9	x	x	x
COC(=O)c1ccccc1NC(=O)C1CCCN(S(=O)(=O)c2ccc(OC)cc2)C1 (stereo unspecified)	-16	52	64*	40	26	-4	77*	63*	60*
CCN(CC)S(=O)(=O)c1ccc(O)c(C(=O)OCC(=O)Nc2cc(C)c(C)cc2[N+](=O)[O-])c1	4	1	1	13	-5	1	x	x	x
O=C(NCCN1CCOCC1)Nc1ccc(F)cc1	-2	7	12	-7	-2	3	x	x	x
O=C(N/N=C/c1cc([N+](=O)[O-])ccc1O)c1cccc2ccccc12	-3	-2	6	19	32	6	x	x	x
CCCCCCN[C@H]1CCC2C3CC=C4C[C@@H](O)CC[C@]4(C)C3CC[C@@]21C (stereo partly specified)	-37	x	62*	18	19	-1	66*	x	x
COC(=O)c1ccc(/C=C(\C#N)c2ccccn2)cc1	-7	1	63*	23	-3	-1	52*	47	50
O=C(C1CCN(S(=O)(=O)c2ccc(Br)s2)CC1)N1CCc2ccccc21	-2	-1	55*	42	31	5	64*	61*	43
O=C(COC(=O)CNC(=O)c1cccc(Br)c1)Nc1nnc(-c2ccccc2)o1	-2	x	-5	-6	17	-4	x	x	x
COc1ccc(C(=O)/C=C/C(=O)N(CC(=O)NC2CCCCC2)Cc2ccccc2)c(O)c1	x	-1	x	x	x	-2	x	x	x
Cc1nn2c(N3CCN(C)CC3)cc(C(C)(C)C)nc2c1-c1ccccc1	20	23	19	-15	-52	-2	x	x	x
COc1ccc(S(=O)(=O)N2CCN(c3nc(C)cc(C)n3)CC2)cc1	5	20	53*	34	33	4	65*	63*	58*
C[C@H](NC(=O)[C@@H]1CSC2c3ccccc3C(=O)N21)C(=O)NCCc1ccc(F)cc1 (stereo partly specified)	11	4	-5	6	0	1	x	x	x
O=C(N/N=C/c1cc2c(cc1Br)OCO2)c1ccccn1	-25	9	37	-7	-21	4	x	x	x
CCCCCc1nnc(NC(=O)OCCC)s1	18	28	54*	31	24	-3	73*	57*	47
O=S(=O)(Oc1ccc(Cl)cc1)c1cccc2cccnc12	-14	16	58*	15	4	4	54*	72*	61*
CC(Sc1nnc(-c2ccco2)n1C)C(=O)N1C(C)CCCC1C (stereo unspecified)	11	36*	22	10	11	1	x	x	x

Source: PubChem BioAssay
